Measurements: PubChem BioAssay (NCATS)
Results filed as inconclusive are left out. A call without a number means that no potency is given here. Unmarked numbers belong to inactive results. The source made the active and inactive calls. Calls come from the whole dose curve; as a rule, active = well fitted inhibition curve with a large enough effect; inconclusive = small, poorly fitted or top-dose-only effect; inactive = flat fitted curve, though single readings scatter.

Key:
[1] = molecular target: Glutathione peroxidase 1 (Homo sapiens) (UniProt P07203); test: Primary qHTS Assay for Inhibitors of Recombinant Selenoprotein Glutathione Peroxidase 1 (GPX1) (AID 1845191); note: nearly all actives have a fitted effect of over 65% in size; note: potency is the fitted concentration of half-maximal effect
Procedure, shortened: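 GPX1 10 nM, GR 100 nM, GSH 1 mM, NADPH 0.5 mM, CHP 0.5 mM (final). 30-min cpd preincubation, RT. Ex340/Em450 read t=0, t=15 min.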

[2] = molecular target: Phospholipid hydroperoxide glutathione peroxidase GPX4 (Homo sapiens) (UniProt P36969); test: Primary qHTS Assay for Inhibitors of Recombinant Selenoprotein Glutathione Peroxidase 4 (GPX4) (AID 1845192); note: nearly all actives have a fitted effect of over 65% in size; note: potency is the fitted concentration of half-maximal effect
Procedure, shortened: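 qHTS, GR-coupled: GPX4 200 nM + cpd 30 min RT → GSH 1 mM, NADPH 0.5 mM, GR 100 nM → CHP 0.5 mM start; fluor 340/450 at t0 and t15 min; no-enzyme wells as control.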

[3] = qHTS profiling for inhibitors of Plasmodium falciparum proliferation (AID 504749); note: nearly all actives have a fitted effect of over 60% in size; settings: P. falciparum in erythrocytes, SYBR Green DNA, 72 h
Procedure, shortened: (§1)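 Fluorescence of SYBR Green-bound parasite DNA, read at 485/535 nm, served as the growth measure. Infected erythrocytes were cultured with compound 72 h; artemisinin (0.29 uM) and DMSO wells defined the normalization range.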

[4] = test system: 3D7; test: as above; settings: P. falciparum in erythrocytes, SYBR Green DNA, 72 h; series mostly up to 28.7 µM
Procedure, shortened: as §1

[5] = at 28.7 µM (top of the series), parasite line A
[6] = at 28.7 µM (top of the series), parasite line B
[7] = at 12.8 µM (top of the series), parasite line A
[8] = at 12.8 µM (top of the series), parasite line B

Glutathione peroxidase 1 (Homo sapiens), sequence (P07203 whole entry, looked up): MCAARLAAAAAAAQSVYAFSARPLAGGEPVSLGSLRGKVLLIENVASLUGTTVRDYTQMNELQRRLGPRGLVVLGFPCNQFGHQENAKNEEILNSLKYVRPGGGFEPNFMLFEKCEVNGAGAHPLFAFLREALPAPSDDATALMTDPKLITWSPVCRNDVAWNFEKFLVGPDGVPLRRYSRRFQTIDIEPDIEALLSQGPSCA
Phospholipid hydroperoxide glutathione peroxidase GPX4 (Homo sapiens), sequence (P36969 whole entry, looked up): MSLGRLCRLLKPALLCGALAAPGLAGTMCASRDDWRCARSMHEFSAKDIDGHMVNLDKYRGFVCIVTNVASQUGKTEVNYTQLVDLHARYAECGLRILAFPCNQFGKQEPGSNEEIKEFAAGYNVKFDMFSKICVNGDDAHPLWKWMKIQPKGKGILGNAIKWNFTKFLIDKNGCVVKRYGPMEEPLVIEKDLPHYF

SMILES	Potency [1]	Potency [2]	activity, negative = inhibition [3, 5]	activity, negative = inhibition [3, 6]	Potency [4]	activity, negative = inhibition [3, 7]	activity, negative = inhibition [3, 8]
Cc1c(C(N)=O)cc([N+](=O)[O-])cc1[N+](=O)[O-]	inactive	inactive	-7.97%	-2.31%	inactive		
CCCN1CCCC[C@H]1C(=O)Nc1c(C)cccc1C	inactive	inactive	9.76%	10.7%	inactive		
CC(=O)OCC(=O)[C@@]1(OC(C)=O)[C@@H](C)C[C@H]2[C@@H]3C[C@H](F)C4=CC(=O)C=C[C@]4(C)[C@@]3(F)[C@@H](O)C[C@@]21C	inactive	inactive	-18.2%		inactive		
O=C(O)CCCCC(=O)O	inactive	inactive	-0.183%	5.83%	inactive		
CCCCOc1ccc(C(=O)CCN2CCCCC2)cc1	inactive	inactive			inactive	2.86%	-20.7%
CC(C)COC(=O)c1ccc(N)cc1	inactive	inactive		-17.5%	inactive		
CC(=O)OCC(=O)NCCCOc1cccc(CN2CCCCC2)c1	inactive	inactive	16.5%	8.13%	inactive		
Cc1c(N(C)CS(=O)(=O)O)c(=O)n(-c2ccccc2)n1C	3.21 µM (active)	2 µM (active)			inactive	17.9%	23.3%
CCOC(=O)OC(C)OC1=C(C(=O)Nc2ccccn2)N(C)S(=O)(=O)c2ccccc21 (centres undefined)	inactive	inactive	3.03%	19.4%	inactive		
CC(=O)c1ccc2c(c1)N(CCCN1CCC(CCO)CC1)c1ccccc1S2	inactive	inactive			inactive	-2.26%	0.0996%
COc1cc(OC)cc(OC)c1	inactive	inactive	14.7%	2.05%	inactive		
CCC(=O)c1c(O)cc(O)cc1O	inactive	inactive	-1.33%	0.647%	inactive		
COc1ccc(C2C(=O)c3ccccc3C2=O)cc1	inactive	inactive	3.83%		inactive		
O=C(O)CNC(=O)c1ccccc1	inactive	inactive	-0.717%	10.3%	inactive		
C[C@@H]1C(=O)NC2=Nc3cccc(Cl)c3CN21	inactive	inactive		-2.54%	inactive		
CC(C)NC[C@@H](O)COc1cccc2ccccc12	inactive	inactive	4.7%		inactive		
CC(C)(C(=O)c1cccnc1)c1cccnc1	inactive	inactive			inactive	-8.96%	-23.5%
CN(C)CCOc1ccccc1Cc1ccccc1	inactive	inactive	-13.9%	-12.1%	inactive		
Cc1cc(O)c(C(C)C)cc1Cl	inactive	inactive	0.647%	11.2%	inactive		
CC(=O)Oc1ccc(C(=C2CCCCC2)c2ccc(OC(C)=O)cc2)cc1	inactive	inactive	6.38%	9.72%	inactive		
CCCCCCc1ccc(O)cc1O	inactive	inactive	6.34%	12.1%	inactive		
N[C@H](Cc1c[nH]c2ccccc12)C(=O)O	inactive	inactive	7.64%	6.56%	inactive		
Nc1cc(Cl)c(NC2=NCCN2)c(Cl)c1	inactive	inactive	18.9%	15.3%	inactive		
C[C@H]1[C@H](NC(=O)/C(=N/OC(C)(C)C(=O)O)c2csc(N)n2)C(=O)N1S(=O)(=O)O (stereo in doubt)	inactive	inactive			inactive	1.65%	14.2%
CCCCOc1cc(C(=O)NCCN(CC)CC)c2ccccc2n1	inactive	inactive			inactive	7.49%	7.29%
CC(=O)Nc1c(I)cc(I)c(C(=O)O)c1I	inactive	inactive	6.87%	14.3%	inactive		
O=C1CCC(c2ccc(-n3ccnc3)cc2)=NN1	inactive	inactive	16%	14.3%	inactive		
C[C@H](O)C(=O)Nc1c(I)c(C(=O)NC(CO)CO)c(I)c(C(=O)NC(CO)CO)c1I	inactive	inactive			inactive	-8.8%	10.5%
Cc1c(C(C)C)c(=O)n(-c2ccccc2)n1C	inactive		5.32%	0.527%	inactive		
